Data taken from PubChem BioAssay AID777 (Sanford-Burnham Center for Chemical Genomics, 2007).
Among all 96,000 compounds or so, about 19,000 (20%) were called active.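 The calls were made as follows: active = blocking of liver enzyme CYP2C9 beyond about 50% at 5 µM (limit read from the data); inactive = the rest.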 These entries were drawn from the full list.

The molecules below were run against Cytochrome P450 2C9 (Homo sapiens) (UniProt P11712) (assay: blockers of cytochrome P450 2C9 activity – biochemical, luminescence, ADME assay, primary screen (AID 777)). Settings: CYP2C9 Supersomes, luciferin-H conversion, at 5 µM, active compounds read high.
Cytochrome P450 2C9 (Homo sapiens), sequence (P11712 whole entry, looked up): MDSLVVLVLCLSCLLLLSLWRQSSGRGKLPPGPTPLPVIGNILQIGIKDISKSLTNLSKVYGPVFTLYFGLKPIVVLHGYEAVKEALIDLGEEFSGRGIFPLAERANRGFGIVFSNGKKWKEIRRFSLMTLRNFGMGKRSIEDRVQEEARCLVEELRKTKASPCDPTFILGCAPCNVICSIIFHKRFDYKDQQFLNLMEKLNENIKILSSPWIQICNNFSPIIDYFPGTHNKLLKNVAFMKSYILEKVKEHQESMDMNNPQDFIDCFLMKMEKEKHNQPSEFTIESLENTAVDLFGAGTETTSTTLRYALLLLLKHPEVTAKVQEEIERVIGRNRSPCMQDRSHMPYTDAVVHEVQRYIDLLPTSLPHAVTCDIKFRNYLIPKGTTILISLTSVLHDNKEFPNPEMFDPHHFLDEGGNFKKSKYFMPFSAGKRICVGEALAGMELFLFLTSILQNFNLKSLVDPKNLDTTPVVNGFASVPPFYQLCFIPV

**Q.** How did the inhibition turn out when CCOC(=O)CCCNC(=O)CN1C(=O)NC(CCc2ccccc2)C1=O (stereo not drawn) was run?
**A.** -3.9% (inactive)

**Q.** Which inhibition does the source give for Cc1cc(N2CCCC2)n2nc(C)c(-c3ccccc3)c2n1 here?
**A.** -22.5% (inactive)

**Q.** With O=C1c2ccccc2C2=Nc3ccccc3SC(c3ccccc3F)C12 (stereo not drawn) as the molecule, how does the inhibition read?
**A.** 8.8% (inactive)

**Q.** How did the inhibition turn out when CSc1sc(C)cc1C1C(C#N)=C(N)N(c2cccnc2)C2=C1C(=O)CCC2 (stereo not drawn) was run?
**A.** 23% (inactive)

**Q.** How did the inhibition turn out when Cc1cccc(C(=O)Nc2nnc(Cc3c[nH]c4ccccc34)s2)c1 was run?
**A.** -4.3% (inactive)

**Q.** How did the inhibition turn out when CCCC(C(=O)NCc1ccco1)N(C(=O)CNS(=O)(=O)c1ccccc1)C1CCCC1 (stereo not drawn) was run?
**A.** 40.6% (inactive)

**Q.** CCC(=O)Nc1cccc(NC(=O)c2cccnc2)c1 was tested. Which inhibition did it give?
**A.** 6.5% (inactive)

**Q.** For CC(C)(C)n1nnc(CCc2nnn(C(C)(C)C)n2)n1, which inhibition is on record?
**A.** 3.2% (inactive)

**Q.** How did the inhibition turn out when COCCn1c(=O)[nH]c2cc(C(=O)NCc3cccnc3)ccc2c1=O was run?
**A.** -1.7% (inactive)

**Q.** With COc1ccc(-c2[nH]nc3c2C(c2ccncc2)C(C#N)=C(N)O3)cc1 (stereo not drawn) as the molecule, how does the inhibition read?
**A.** -13% (inactive)

**Q.** Which inhibition does the source give for Cc1nc(C)c(-c2csc(NCCc3ccccc3)n2)s1 here?
**A.** 39% (inactive)

**Q.** For COc1cc(=O)[nH]c(=O)n1C(=O)Cc1ccccc1, which inhibition is on record?
**A.** 11.7% (inactive)

**Q.** How did the inhibition turn out when Cc1cccc(OCc2nnc(SCc3nc4cc(C(F)(F)F)ccc4c(=O)[nH]3)o2)c1 was run?
**A.** 33% (inactive)

**Q.** CCOC(=O)CSc1nnc(CNc2ccc(F)cc2)o1 was tested. Which inhibition did it give?
**A.** 14.8% (inactive)

**Q.** For Cc1cccc(NC(=O)Nc2cccc(Oc3c(F)c(F)c(F)c(F)c3F)c2)c1, which inhibition is on record?
**A.** 20.6% (inactive)

**Q.** COC(=O)c1ccc(CSc2ccc3nnc(-c4ccccc4)n3n2)o1 was tested. Which inhibition did it give?
**A.** 96.2% (active)

**Q.** Which inhibition does the source give for O=C1C2C3C=CC(C4CC34)C2C(=O)N1/N=C/c1ccc(-c2ccccc2[N+](=O)[O-])o1 (stereo not drawn) here?
**A.** 36.8% (inactive)

**Q.** For C=CCNC(=O)c1sc(SC)cc1-c1ccc(Cl)cc1, which inhibition is on record?
**A.** 64% (active)

**Q.** Which inhibition does the source give for CCC(C)n1c(-c2cc(OC)c(OC)c(OC)c2)nc2nc3ccccc3nc21 (stereo not drawn) here?
**A.** 95.3% (active)

**Q.** ONC(=Nc1ccccc1)c1ccccc1Cl was tested. Which inhibition did it give?
**A.** 2.1% (inactive)

**Q.** Which inhibition does the source give for O=C(Nc1cnn(Cc2ccc(Cl)cc2)c1)C1CCCC1 here?
**A.** 56.1% (active)

**Q.** With Cc1cccc2cc(CN(Cc3cccs3)C(c3nnnn3C3CCCC3)C(C)C)c(=O)[nH]c12 (stereo not drawn) as the molecule, how does the inhibition read?
**A.** -38.3% (inactive)

**Q.** How did the inhibition turn out when COCCn1c(-c2ccc(OC)c(OC)c2)nc2ccccc21 was run?
**A.** -20% (inactive)

**Q.** How did the inhibition turn out when CCn1ncc(C2=NOC(C(=O)N3CCN(c4ccccc4)CC3)C2)c1C (stereo not drawn) was run?
**A.** -12.4% (inactive)

**Q.** With CCc1ccccc1NC(=O)CSc1nnc([C@@H](NC(=O)OC(C)(C)C)C(C)C)o1 as the molecule, how does the inhibition read?
**A.** 20.3% (inactive)

**Q.** COc1cccc(-c2nc(S(=O)(=O)c3ccccc3)c(N3CCOCC3)o2)c1 was tested. Which inhibition did it give?
**A.** 27.5% (inactive)

**Q.** CCOC(=O)CNC(=O)c1nn(-c2cccc(OC)c2)c(=O)c2ccccc12 was tested. Which inhibition did it give?
**A.** 29.6% (inactive)

**Q.** How did the inhibition turn out when CCOC(=O)c1[nH]c2ccc(OC)cc2c1NC(=O)N1CCOCC1 was run?
**A.** -9.2% (inactive)

**Q.** CCOC(=O)c1cc(NC(=O)c2ccc(Cl)cc2)c(=O)oc1-c1ccccc1 was tested. Which inhibition did it give?
**A.** -22.2% (inactive)

**Q.** For O=C(Nc1ccc(S(=O)(=O)N2CCCC2)cc1Cl)C1=COCCO1, which inhibition is on record?
**A.** 19.8% (inactive)

**Q.** Which inhibition does the source give for CCCCOC(=O)c1ccc(N2C(=O)CC(N3CCN(C/C=C/c4ccccc4)CC3)C2=O)cc1 (stereo not drawn) here?
**A.** 60.1% (active)

**Q.** With COc1ccccc1C(=O)Nc1nc2nc(-c3ccccc3)cc(=O)n2[nH]1 as the molecule, how does the inhibition read?
**A.** 42% (inactive)

**Q.** For C=CCn1c(=N)n(CC(O)COc2ccc(OC)cc2)c2ccccc21 (stereo not drawn), which inhibition is on record?
**A.** -0.2% (inactive)

**Q.** With N#Cc1c(NC(=O)CSc2nc3ccccc3c(=O)n2Cc2ccco2)sc2c1CCCC2 as the molecule, how does the inhibition read?
**A.** 3.9% (inactive)

**Q.** Which inhibition does the source give for COc1ccc(NC(=O)CC2COc3ccccc3O2)c(OC)c1 (stereo not drawn) here?
**A.** 5.9% (inactive)

**Q.** S=C(NCc1cccs1)Nc1ccc(Cl)cc1 was tested. Which inhibition did it give?
**A.** 53% (active)

**Q.** Which inhibition does the source give for Cc1ccc(CNC(=O)CN2CCN(Cc3ccc(Cl)cc3)C2=O)cc1 here?
**A.** 17.5% (inactive)

**Q.** How did the inhibition turn out when COc1ccccc1N1CCN(C(=O)CSc2nnc(-c3ccoc3C)o2)CC1 was run?
**A.** 25.8% (inactive)

**Q.** Which inhibition does the source give for Cc1ccc2cc(C#N)c(SCC(=O)NCC3CCCO3)nc2c1C (stereo not drawn) here?
**A.** -3.8% (inactive)

**Q.** With CN(C)CCCNc1c2c(c(C#N)c3nc4ccccc4n13)CCC2 as the molecule, how does the inhibition read?
**A.** 7.3% (inactive)

**Q.** With Oc1ccc(Cl)cc1/C=N/c1nc2ccccc2[nH]1 as the molecule, how does the inhibition read?
**A.** -15.4% (inactive)

**Q.** Which inhibition does the source give for CC(C)(C)c1nc(NCC2CCCO2)c2nnn(Cc3ccccc3)c2n1 (stereo not drawn) here?
**A.** 32.7% (inactive)

**Q.** Which inhibition does the source give for CCOc1ccc(NC(=O)CCS(=O)(=O)c2cccc3nsnc23)cc1 here?
**A.** 33.7% (inactive)

**Q.** How did the inhibition turn out when COC(=O)C1C(=O)NCC1c1ccc(C)cc1 (stereo not drawn) was run?
**A.** 17.3% (inactive)

**Q.** Which inhibition does the source give for C=CCn1c(SCCOc2ccc(OC)cc2)nnc1C(NC(=O)c1ccc(OC)cc1)C(C)C (stereo not drawn) here?
**A.** 58.8% (active)

**Q.** COC(=O)c1c(CCl)noc1C(=O)NC(C)C was tested. Which inhibition did it give?
**A.** -0.5% (inactive)

**Q.** For COc1ccc(CCNC(=O)C2CCN(c3nn4c(=O)cc(C)nc4s3)CC2)cc1OC, which inhibition is on record?
**A.** -11.8% (inactive)

**Q.** Which inhibition does the source give for O=C(Nc1ccccc1N1CCCCC1)c1cccc(F)c1 here?
**A.** 1.2% (inactive)

**Q.** For CC1CCC(NS(=O)(=O)c2ccc3c(c2)n(C)c(=O)c(=O)n3C)CC1 (stereo not drawn), which inhibition is on record?
**A.** 8.5% (inactive)

**Q.** How did the inhibition turn out when Clc1ccc2c(c1)C1=C(C(c3ccncc3)O2)C(c2ccc(Br)cc2)n2ncnc2N1 (stereo not drawn) was run?
**A.** 82% (active)

**Q.** How did the inhibition turn out when COc1ccccc1-c1c(C)nn2c(C)c(C(C)=O)cnc12 was run?
**A.** 3.7% (inactive)

**Q.** Which inhibition does the source give for COC(=O)C1=C(C)Nc2ncnn2C1c1cccnc1 (stereo not drawn) here?
**A.** -19.5% (inactive)

**Q.** With CN1CCCc2cc(C#N)c(=O)[nH]c21 as the molecule, how does the inhibition read?
**A.** 45.5% (inactive)

**Q.** Which inhibition does the source give for C=CCN(N=Nc1cccc([N+](=O)[O-])c1)c1cccc([N+](=O)[O-])c1 here?
**A.** 46.4% (inactive)

**Q.** For CCN(CC)C(=O)CCC(=O)Nc1ccc(C(=O)OC)cc1, which inhibition is on record?
**A.** 8.6% (inactive)

**Q.** How did the inhibition turn out when COc1ccc2oc(C)c(NC(C)=O)c2c1 was run?
**A.** -8.9% (inactive)

**Q.** With O=C(/C=C/c1ccccc1)N/C(=C/c1ccccc1)C(=O)Nc1ccccc1O as the molecule, how does the inhibition read?
**A.** 62.7% (active)

**Q.** Which inhibition does the source give for CC1(C)CC(=O)C(C=NCCN2CCN(C(=S)Nc3cccc(Cl)c3)CC2)=C(O)C1 here?
**A.** 51.8% (active)

**Q.** C1=C(CCNc2ncnc3c2cnn3-c2ccccc2)CCCC1 was tested. Which inhibition did it give?
**A.** 62% (active)

**Q.** With COc1cccc(C(=O)c2cc3ccc(O)cc3oc2=O)c1 as the molecule, how does the inhibition read?
**A.** 92.8% (active)

**Q.** With CCCOc1ccc(C2c3c(oc4cc(C)c(C)cc4c3=O)C(=O)N2CCCN2CCOCC2)cc1 (stereo not drawn) as the molecule, how does the inhibition read?
**A.** 90.7% (active)

**Q.** With CCOc1ccc(S(=O)(=O)N2CCCCCC2)c2ccccc12 as the molecule, how does the inhibition read?
**A.** -48.8% (inactive)

**Q.** CC(NC(=O)Nc1ccccc1)c1ccccc1 (stereo not drawn) was tested. Which inhibition did it give?
**A.** 7% (inactive)
